A selection: hits, their analogues and other compounds. The true share with any hit is near 4.4%.
ALOX12 inhib – blocks human 12-lipoxygenase activity. purified 12-hLO, xylenol orange hydroperoxide absorbance. Potency, µM (series often up to 57.1 µM), for the others: at the top dose activity change, negative = inhibition, usual class: inhibitors. 150,000 tested, 0.12% active. AID 1452; further: nearly all actives have a fitted effect of over 55% in size
Target sequence (P18054 whole entry, looked up): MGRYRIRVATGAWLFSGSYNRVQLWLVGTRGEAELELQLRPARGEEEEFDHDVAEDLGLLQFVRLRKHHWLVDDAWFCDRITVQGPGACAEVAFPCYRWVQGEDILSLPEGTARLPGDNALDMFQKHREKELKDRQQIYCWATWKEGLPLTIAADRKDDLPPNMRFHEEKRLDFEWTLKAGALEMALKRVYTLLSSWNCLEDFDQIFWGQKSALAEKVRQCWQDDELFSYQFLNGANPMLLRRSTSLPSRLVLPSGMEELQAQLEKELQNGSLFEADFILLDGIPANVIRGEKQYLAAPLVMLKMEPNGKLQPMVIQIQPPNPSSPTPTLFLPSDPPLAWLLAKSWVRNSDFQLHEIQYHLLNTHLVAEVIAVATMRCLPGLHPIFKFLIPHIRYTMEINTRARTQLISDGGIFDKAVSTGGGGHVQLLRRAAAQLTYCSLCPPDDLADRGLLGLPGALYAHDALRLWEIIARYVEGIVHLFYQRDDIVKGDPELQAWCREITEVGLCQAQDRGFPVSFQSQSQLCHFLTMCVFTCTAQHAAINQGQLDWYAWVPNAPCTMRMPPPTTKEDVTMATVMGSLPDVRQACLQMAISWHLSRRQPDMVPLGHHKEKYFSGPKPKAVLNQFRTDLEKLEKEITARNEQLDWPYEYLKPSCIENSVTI
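Hydroperoxide formation by human 12-lipoxygenase from 40 uM arachidonic acid was followed colorimetrically via ferric-xylenol orange complex, using the 573/405 nm absorbance ratio. Enzyme concentration was 150 nM, with 30 min reaction at room temperature.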
p53ts 32C tox – p53ts cell cytotoxicity, permissive temperature; 130,000 tested, 0.93% active; Potency, µM (series often up to 46.1 µM), for inactives: at the highest dose activity change, negative = cytotoxicity, hits mostly cytotoxic; H1299-p53A138V at 32C, ATP luminescence viability, 24 h;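 further: 0% = DMSO and -100% = full killing by reference compound; nearly all actives have a fitted effect of over 55% in size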
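Viability by ATPlite luminescence after 24 h compound treatment (up to 46 uM) at the permissive 32C. Cells are H1299 carrying p53 A138V. Scale runs from DMSO basal to 100 uM tamoxifen as full kill; AC50 from Hill fits.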
p53ts 39C kill – p53ts cell cytotoxicity, nonpermissive temperature; H1299-p53A138V viability at 39C, ATP luminescence, 24 h; Potency, µM (series often up to 46.1 µM), without a hit: top-dose activity change, negative = cell killing, hits mostly cytotoxic; 130,000 tested, 1.5% active; AID 902; further: nearly all actives have a fitted effect of over 55% in size
HPGD block – HPGD (human) dehydrogenase inhibition; P15428; purified HPGD, NADH fluorescence kinetic, PGE2 substrate; Potency, µM, for inactives: at the highest dose activity change, negative = inhibition, hits mostly inhibitors; 150,000 tested, 4.3% active; AID 894; active means well fitted inhibition curve with a large enough effect, not every such curve was filed as active; inconclusive means small, poorly fitted or top-dose-only effect, or another doubt; inactive means no such curve, though single readings can be large or run the other way
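20 nM HPGD preincubated 15 min at room temperature with compound in 50 mM Tris-HCl pH 8, 0.01% Tween 20. Started with 1 mM NAD+ and 30 uM prostaglandin E2; NADH fluorescence (360/450 nm) read 5 times over 30-s intervals, last minus first.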
The depositor's hits bear a star; [ ] = another dose, or the depositor's remark. Unless noted, the call rests on the fitted dose curve; in most records, active means well fitted curve in the direction sought with a large enough effect; inconclusive means small, poorly fitted or top-dose-only effect, or another doubt; inactive means no such curve, though single readings can be large; an effect the other way counts as inactive or inconclusive. Unless noted, on the % scale 0 is the no-effect control and ±100 the full control effect; potency means the concentration at half of the fitted maximal effect.

For N/C(=N\OC(=O)c1ccccc1Cl)c1ccc(Cl)cc1 the results were ALOX12 inhib -0.7% and HPGD block 15.8µM*.
For C[N+](C)(C)CCC(=O)c1cccc2ccccc12 the results were ALOX12 inhib -24.0%, p53ts 32C tox 12.6µM*, p53ts 39C kill 15.8µM* and HPGD block 14.1µM*.
Cc1nnc(N/N=C/c2cc([N+](=O)[O-])c(N3CCC(C)CC3)cc2N2CCC(C)CC2)n1N was read as ALOX12 inhib -18.8% and HPGD block 25.1µM*.
O=C(Nc1ccccc1C(=O)N1CCCCC1)C1CCCCC1 was read as ALOX12 inhib -4.7%, p53ts 32C tox -0.1%, p53ts 39C kill 4.0% and HPGD block -4.8%.
COc1cccc(CN2CCc3nc(Nc4ccc5c(c4)OCCO5)ncc3C2)c1OC was read as p53ts 32C tox -9.9% and p53ts 39C kill 10.0%.
Screening O=P(O)(O)C(O)(Cn1ccnc1)P(=O)(O)O returned ALOX12 inhib 2.6%[0.00818 µM] and HPGD block 0.2%.
`O=C(NC1CCCCC1)N(Cc1ccccc1)Cc1ccco1` gave ALOX12 inhib -10.7%, p53ts 32C tox 9.2%, p53ts 39C kill 0.3% and HPGD block -8.1%.
Screening CCc1ccc(S(=O)(=O)c2nnn3c2nc(N2CCCC(C)C2)c2cc(Cl)ccc23)cc1 (stereo unspecified) returned p53ts 32C tox 17.2% and p53ts 39C kill 1.1%.
Screening CC(=O)c1ccc(N2CCN(c3ncnc4c3nc3n4CCCC3)CC2)cc1 returned p53ts 32C tox -10.2%.
`O=C(NCc1ccccc1F)C(=O)NCC(c1ccco1)S(=O)(=O)c1cccs1` (stereo unspecified) gave p53ts 32C tox -2.4% and p53ts 39C kill 1.2%.
`COC(=O)c1ccc(NC(=O)CN2C(=O)CCC2=O)cc1` gave ALOX12 inhib -3.9%, p53ts 32C tox -6.9%, p53ts 39C kill -2.7% and HPGD block 31.6µM*.
`Cc1c(C(=O)O)oc2ccc(S(=O)(=O)N3CCC(C)CC3)cc12` gave ALOX12 inhib -0.1%, p53ts 32C tox 7.4%, p53ts 39C kill -1.8% and HPGD block 11.2µM*.
Screening CCN(CC)CCCNC(=O)c1nn(C)c2c1CSc1ccccc1-2 returned p53ts 32C tox inconclusive and p53ts 39C kill 20µM*.
O=[N+]([O-])c1ccccc1/C=N/n1c(C2CCCCC2)n[nH]c1=S was read as ALOX12 inhib -18.8%, p53ts 32C tox -29.7%, p53ts 39C kill -19.4% and HPGD block 15.8µM*.
`Cc1ccc(C)c(S(=O)(=O)N2CCC(c3nc4c(nnn4Cc4ccc(F)cc4)c(=O)[nH]3)CC2)c1` gave ALOX12 inhib -7.7%, p53ts 32C tox 21.8%, p53ts 39C kill 8.8% and HPGD block 12.6µM*.
For O=C(CCn1nnc2ccccc21)Nc1nnc(COc2ccccc2F)s1 the results were ALOX12 inhib 2.9% and HPGD block -18.1%.
O=C(CSc1nc(=O)[nH]c2c1CCC2)Nc1cc(C(F)(F)F)ccc1Cl was read as p53ts 32C tox -9.0% and p53ts 39C kill -14.9%.
`CN1C(=O)Cc2cc(S(=O)(=O)CCC(=O)Nc3ccc(Cl)cc3)ccc21` gave p53ts 32C tox 6.8% and p53ts 39C kill -1.8%.
Cc1ccc(CNC(=O)CS(=O)Cc2nc(-c3cccs3)oc2C)cc1 (stereo unspecified) was read as ALOX12 inhib -7.9%, p53ts 32C tox -2.5%, p53ts 39C kill 1.4% and HPGD block 28.2µM*.
`Nc1ccc2nc(-c3ccc(Cl)cc3)[nH]c2c1` gave ALOX12 inhib 2.6%, p53ts 32C tox 12.6µM*, p53ts 39C kill 10µM* and HPGD block inconclusive.
For COc1ccccc1C1Nc2c(sc3nc(C)cc(C)c23)C(=O)N1c1ccccc1 (stereo unspecified) the results were p53ts 32C tox inconclusive and p53ts 39C kill 12.6µM*.
`CCN(CC)c1ccc(C2C(C(N)=O)=C(C)Nc3ncnn32)cc1` (stereo unspecified) gave p53ts 32C tox -5.7% and p53ts 39C kill 5.9%.
Screening COc1ccccc1/C=N/Nc1nncc2ccccc12 returned ALOX12 inhib -2.6%, p53ts 32C tox inconclusive, p53ts 39C kill -7.5% and HPGD block -17.1%.
`O=C(CNS(=O)(=O)c1ccccc1)NCC(=O)OCc1ccc(C(=O)c2ccccc2)cc1` gave ALOX12 inhib 1.5% and HPGD block 20µM*.
Screening COc1ccc(NCC(=O)Nc2ccc(Cl)cc2C)c(OC)c1 returned ALOX12 inhib -2.6%, p53ts 32C tox -13.1%, p53ts 39C kill -12.4% and HPGD block 7.94µM*.
`COc1ccc(-n2c(N)c(C(=O)NCC3CCCO3)sc2=S)cc1` (stereo unspecified) gave ALOX12 inhib -1.3%, p53ts 32C tox -1.1%, p53ts 39C kill 2.8% and HPGD block 15.8µM*.
`CCCC(=O)c1ccc(-c2ccccc2)cc1` gave ALOX12 inhib -5.2% and HPGD block 7.08µM*.
COc1ccc(C(C)=O)cc1CSc1nnc(C)s1 was read as ALOX12 inhib -0.3%, p53ts 32C tox 5.1%, p53ts 39C kill -7.5% and HPGD block 17.8µM*.
For Cc1ccc(N2C(=O)c3ccccc3C2=O)cc1Cl the results were ALOX12 inhib -1.3%, p53ts 32C tox -6.2%, p53ts 39C kill 3.9% and HPGD block -11.1%.
Cc1ccc(NC(=O)c2c(C)nn(-c3ccccc3)c2Cl)c(C)c1 was read as ALOX12 inhib -4.6% and HPGD block 14.1µM*.
Screening O=C(c1ccc2c(c1)N(Cc1ccc(Cl)cc1)C(=O)c1ccccc1S2(=O)=O)N1CCc2ccccc21 returned p53ts 32C tox 15.4% and p53ts 39C kill -19.3%.
`Cc1ccccc1Nc1c(N)c(=O)oc2ccccc12` gave ALOX12 inhib -6.2% and HPGD block 15.8µM*.
CCc1c(C)sc(NC(=O)c2cc(C)no2)c1C#N was read as ALOX12 inhib 1.4%, p53ts 32C tox inconclusive, p53ts 39C kill inconclusive and HPGD block 31.6µM*.
`CC1(C(=O)Nc2nnc(SCc3ccccc3)s2)Cc2ccccc2C(=O)O1` (stereo unspecified) gave ALOX12 inhib -4.2% and HPGD block 28.2µM*.
For CCC(C)Sc1nc2c(c(=O)[nH]c(=O)n2C)n1CCc1ccccc1 (stereo unspecified) the results were ALOX12 inhib -2.2%, p53ts 32C tox 6.1%, p53ts 39C kill -7.2% and HPGD block -15.8%.
For CC(C)N1CCc2nc(SCC(=O)Nc3cccc(F)c3)[nH]c(=O)c2C1 the results were p53ts 32C tox 3.9% and p53ts 39C kill 18.8%.
COc1ccc(OC)c2sc(N3CCN(C(=O)C(C)(C)C)CC3)nc12 was read as p53ts 32C tox 15.8µM* and p53ts 39C kill 7.94µM*.
`CC(C)(C)OC(=O)N1CCC(c2c(C(=O)NCc3ccccn3)cnn2-c2ccccc2)CC1` gave p53ts 32C tox -2.9% and p53ts 39C kill 3.0%.

Source: PubChem BioAssay (National Center for Advancing Translational Sciences (NCATS))
